Compound activity deposited in PubChem BioAssay by The Scripps Research Institute Molecular Screening Center.
HTR5A inv ag = counter-screen for OPRM1-OPRD1 inverse agonists: human HTR5A inverse agonism; P47898; HTR5A cell line, luminescence; inhibition, % at 9.3 µM; 340,000 tested, 0.083% active; in the data active means inhibition mostly above about 23%, no sharp cut-off; inactive means mostly below about 18%;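 further: 0% = cells with DMSO and 100% = no-cell wells with DMSO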
HTR5A ag ctr = counter-screen for OPRM1-OPRD1 agonists: human HTR5A agonism; AID 504692; 340,000 tested, 0.61% active; activation, % at 9.3 µM; HTR5A agonist assay, luminescence, cell-based; in the data active means activation mostly above about 9.5%, no sharp cut-off; inactive means mostly below about 7.6%;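 further: 0% = cells with vehicle only and 100% = reference agonist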
MOR-DOR ag-1 = OPRM1-OPRD1 heterodimerization agonism | P35372+P41143 | cells, luminescence | activation, % at 9.3 µM | 340,000 tested, 0.3% active | AID 504326;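 further: 0% = vehicle-treated cells and 100% = reference agonist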
Target sequence (P35372 whole entry, looked up): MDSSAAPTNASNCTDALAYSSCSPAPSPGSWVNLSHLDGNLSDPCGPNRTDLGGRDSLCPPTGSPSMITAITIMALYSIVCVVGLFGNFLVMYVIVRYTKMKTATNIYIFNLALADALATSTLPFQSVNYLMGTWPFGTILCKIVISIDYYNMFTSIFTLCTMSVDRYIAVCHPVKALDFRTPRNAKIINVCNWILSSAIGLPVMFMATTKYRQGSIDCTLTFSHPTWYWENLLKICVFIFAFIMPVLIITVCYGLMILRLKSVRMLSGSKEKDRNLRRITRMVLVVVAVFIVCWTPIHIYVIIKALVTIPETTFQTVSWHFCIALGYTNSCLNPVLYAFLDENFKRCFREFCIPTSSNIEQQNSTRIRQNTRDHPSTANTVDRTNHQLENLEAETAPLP
Target sequence (P41143 whole entry, looked up): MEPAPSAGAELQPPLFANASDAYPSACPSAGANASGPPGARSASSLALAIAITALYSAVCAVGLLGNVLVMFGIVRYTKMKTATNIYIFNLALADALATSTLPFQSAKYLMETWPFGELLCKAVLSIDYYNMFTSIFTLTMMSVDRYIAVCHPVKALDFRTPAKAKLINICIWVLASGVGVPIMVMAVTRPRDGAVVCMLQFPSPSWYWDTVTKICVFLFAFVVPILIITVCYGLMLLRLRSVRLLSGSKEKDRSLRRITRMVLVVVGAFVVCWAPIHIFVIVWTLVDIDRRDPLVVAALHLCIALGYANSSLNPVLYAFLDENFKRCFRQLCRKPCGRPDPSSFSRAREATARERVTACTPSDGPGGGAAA
MOR-DOR inv ag = inverse agonists of human mu-delta opioid receptor heterodimerization | 340,000 tested, 0.21% active | inhibition, % at 9.3 µM | cell-based MOR-DOR heterodimer luminescence, inverse agonism | P35372+P41143; in the data active means inhibition above about 22%, passing the limit was not always enough;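 further: 0% = cells with DMSO and 100% = wells without cells with DMSO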
MOR-DOR ag-2 = promotes OPRM1-OPRD1 heterodimerization in HTR5A counter-screen; shares compounds with HTR5A ag ctr; U2OS counter-screen cells, complementation luminescence, 3 h; activation, % at 9.3 µM; 800 tested, 13% active; AID 504913
HTR5A ag confirm = HTR5A (human) agonism, confirmation | shares compounds with HTR5A ag ctr | HTR5A agonist cell assay, luminescence | activation, % at 9.3 µM | 800 tested, 17% active | AID 504915; in the data active means activation above about 17%;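 further: 0% = cells with vehicle only and 100% = full reference agonist response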
* marks the source's active call; other numbers are inactive results; x = not tested or not shown; ! = a repeat was not active. The list is not random: actives were taken first. Their share in the collection is about 1.1%. Unless noted, no stated cut-off is given here; in the data, active means activation above about 18%; inactive means the rest.

SMILES | HTR5A inv ag | HTR5A ag ctr | MOR-DOR ag-1 | MOR-DOR inv ag | MOR-DOR ag-2 | HTR5A ag confirm
Cn1c(=O)cc(SCC(=O)N2CCN(Cc3ccc4c(c3)OCO4)CC2)c2ccccc21 | 3 | 18* | -3 | 17 | 2 | -2
C=CCNC(=O)c1ccccc1NC(=O)C1CC(=O)N(C(C)C)C1 (stereo not given) | -2 | 16* | -1 | 6 | -1 | 0
CC1CC(C)CN(CC(=O)N2CCCc3c2c(=O)oc2ccc(OCc4ccccc4)cc32)C1 (stereo not given) | -2 | 7 | 5 | -28 | x | x
O=C(COc1ccc(-c2ccccc2)cc1)N/N=C/c1cc(O)ccc1Br | -21 | 22* | 4 | -26 | 255* | -2
O=C(CCc1nc(-c2ccccc2)no1)NC1CCCCCC1 | -4 | -1 | 0 | -1 | x | x
CC(=O)N1CCc2c(sc(NC(=O)C3CC3)c2-c2nc3ccccc3s2)C1 | -47 | 16* | -2 | 11 | 2 | 1
CCOC(=O)c1ccc(NC(=S)NC2CCCC2)cc1 | 12 | 15* | -1 | 5 | 4 | 4
CCC(C)(C)c1ccc(OCCCC[n+]2cccc(C)c2C)c(C(C)(C)CC)c1 | -44 | 21* | 11 | -56 | -2 | -2
OCC[C@@H]1C[C@H](O)[C@@H](O)[C@]2(Cc3ccccc3CCO2)O1 | -38 | 13 | -2 | 13 | x | x
COC(=O)c1sc(NC(=O)c2ccc3c(c2)OCO3)c(C#N)c1C | -5 | 1 | -3 | 14 | x | x
O=C(/C=C/c1ccccc1)c1ccc2c(c1)OCCCCO2 | 11 | -2 | -1 | 3 | x | x
CC(=O)C1=C(C)NC(C)=C(C(C)=O)C1c1ccc(-c2ccccc2Cl)o1 | -56 | 23* | -1 | 4 | 1 | 2
CCOC(=O)CC(NC(=O)c1cccc2c1C(=O)N(Cc1cccnc1)C2)c1ccc(OC(C)C)cc1 (stereo not given) | -1 | 0 | -3 | 16 | x | x
COc1ccc(CCN=C(N)NS(=O)(=O)c2cc(F)ccc2OC)cc1 | -13 | 7 | -1 | 6 | x | x
CC(SC(=S)N(C)Cc1cccs1)C(=O)O (stereo not given) | -6 | 1 | -2 | 11 | x | x
CC(=O)NC(c1ccc(C)cc1)c1cc(Cl)c2cccnc2c1O (stereo not given) | 4 | -1 | -1 | 3 | x | x
O=C(NCCc1c[nH]c2ccccc12)C(=O)NCC1OCCCN1S(=O)(=O)c1cccs1 (stereo not given) | -73 | 31* | 0 | -2 | 1 | -6
CC1CCC(C(C)C)C(OC(=O)Cn2c(-c3ccc(Br)cc3)[n+](C)c3ccccc32)C1 (stereo not given) | -43 | 17* | 2 | -9 | 50*! | 4
CC1=CC(C)(C)N2C(=O)C3(NCCc4c3[nH]c3ccccc43)c3cc(C)cc1c32 (stereo not given) | -24 | 16* | 3 | -13 | 32* | 6
Cc1cc(C)c(S(=O)(=O)NCCc2cc3ccc(C)c(C)c3[nH]c2=O)c(C)c1 | -18 | 17* | 2 | -8 | 2 | -1
Cc1ccc(NC(=O)C/C(N)=N/OC(=O)c2ccccc2)cc1 | -21 | 15* | 9 | -48 | 6 | 2
Cc1noc(C)c1NC(=O)N(C)C[C@@H]1Oc2c(NC(=O)c3ccncc3)cccc2C(=O)N([C@H](C)CO)C[C@@H]1C | -27 | -2 | -2 | 12 | x | x
Cc1ccc([C@@H]2[C@@H]3C(=O)N(C)C(=O)[C@@H]3[C@@H]3C(=O)Nc4ccccc4C(=O)N23)cc1 | -18 | 6 | -1 | 4 | x | x
COc1ccc(C(C)(C)C)cc1NC(=O)c1ccc2ncsc2c1 | -8 | 16* | 2 | -14 | 13 | 7
Cc1cccc2c1N(C)C(=O)C2=O | 7 | -3 | -4 | 25 | x | x
SMILES | HTR5A inv ag | HTR5A ag ctr | MOR-DOR ag-1 | MOR-DOR inv ag | MOR-DOR ag-2 | HTR5A ag confirm
COc1ccc(NC(=O)C(CC(=O)O)Cc2ccc(Cl)cc2)cc1 (stereo not given) | -6 | 1 | -2 | 8 | x | x
O=C(Cn1ccc(NC(=O)OCc2ccccc2)nc1=O)NCc1ccc2[nH]ccc2c1 | -7 | 1 | -3 | 15 | x | x
N#Cc1c(C(F)(F)F)cc(-c2ccccc2)[nH]c1=O | 1 | 0 | -1 | 8 | x | x
COc1ccc(OC)c(Nc2nc(N)nc(CCl)n2)c1 | -53 | 17* | 0 | -1 | 1 | 10
CCOc1ccccc1NC(=S)N1C2CCC1CC(NC(=O)NC13CC4CC(CC(C4)C1)C3)C2 (stereo not given) | -9 | 2 | -1 | 6 | x | x
Cc1ccc(Nc2c(-c3ccccc3O)nc3cnccn23)cc1 | -5 | 2 | 2 | -11 | x | x
O=C1C=C(O)c2cccc(O)c2C1=O | 3 | 2 | 2 | -9 | x | x
CC(C)(C)/C(O)=C(/C#N)c1nc2ccccc2[nH]1 | 7 | -3 | 0 | -1 | x | x
COc1ccccc1NC(=S)N1C2CCC1CC(NC(=O)NC13CC4CC(CC(C4)C1)C3)C2 (stereo not given) | -36 | 16* | 1 | -3 | 0 | 3
Cc1cc(OCCn2nc(C(=O)O)c3ccccc3c2=O)ccc1C(C)C | -55 | 20* | 3 | -21 | -2 | -9
CCOc1ccc(NC(=O)NCCN2CCN(c3ccccc3F)CC2)cc1 | -3 | 1 | -2 | 9 | x | x
O=C(NCCc1c[nH]c2ccccc12)C(=O)NCC1OCCN1S(=O)(=O)c1cc(F)ccc1F (stereo not given) | -6 | 34* | 1 | -4 | 1 | 45*
COC(=O)c1c(NC(=O)c2ccccc2C(=O)O)sc2c1CCC2 | -10 | 20* | -1 | 7 | 1 | -2
CN1CCN(C(=O)/C(=C\c2cccnc2)NC(=O)c2cccc(Br)c2)CC1 | -17 | 2 | 0 | 1 | x | x
CCOc1ccc(N2C(=O)CC(NCCc3c[nH]c4ccccc34)C2=O)cc1 (stereo not given) | -162 | 71* | -1 | 6 | 17 | 2
Cc1sc(NC(=S)Nc2ccc(F)cc2)c(C(N)=O)c1C | 12 | -5 | -1 | 4 | x | x
O=C(OCC12CC3CC(CC(C3)C1)C2)c1ccc(NCc2cc(O)ccc2O)cc1 | -67 | 17* | 11 | -54 | 44* | 4
O=C(COc1ccc2c(c1)OCO2)Nc1ccc2c(c1)oc1ccccc12 | -58 | 16* | 3 | -18 | 6 | 8
